Measurements published in article PMC7862700, “An all-to-all approach to the identification of sequence-specific readers for epigenetic DNA modifications on cytosine”.

What was measured:
Experiment in all cases: DAPPL (digital affinity profiling via proximity ligation, sequencing); 10 mM Tris-HCl pH 7.5, 50 mM NaCl, 1 mM DTT, 4% glycerol, room temperature, 30 min; GST-TFs on glutathione beads, 16-mer random dsDNA library, 0.1% formaldehyde crosslink after washing; high values mean tight binding
Details in all cases: protein: recombinant; tags: N-terminal GST; dsDNA, one strand shown
[1] = biological target: T1, ELK1 (Homo sapiens, UniProt P19419 1-428)
T1 sequence: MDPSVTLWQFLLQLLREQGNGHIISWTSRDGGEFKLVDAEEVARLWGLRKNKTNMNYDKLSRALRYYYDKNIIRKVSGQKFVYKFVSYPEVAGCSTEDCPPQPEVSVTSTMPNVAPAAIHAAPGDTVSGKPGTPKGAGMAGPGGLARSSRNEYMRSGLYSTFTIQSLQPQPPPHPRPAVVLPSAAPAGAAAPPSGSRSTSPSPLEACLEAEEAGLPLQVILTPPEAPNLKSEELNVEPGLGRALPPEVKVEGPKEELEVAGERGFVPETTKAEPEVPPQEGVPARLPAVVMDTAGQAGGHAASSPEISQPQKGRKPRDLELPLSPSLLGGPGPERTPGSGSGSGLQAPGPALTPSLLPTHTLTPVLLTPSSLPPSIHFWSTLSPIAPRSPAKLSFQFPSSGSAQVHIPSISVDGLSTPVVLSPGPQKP
Summary of the method: (§1)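 Beads coated with glutathione captured GST-fused human transcription factors that had been expressed in yeast, and the factors were then given DNA barcodes and pooled with a tag-only sample. The pools were incubated with 200 nmole of a random double-stranded 16-mer DNA library in Tris/NaCl/DTT/glycerol buffer for 30 min at room temperature, washed, crosslinked with 0.1% formaldehyde and proximity-ligated with BsaI/T4 ligase at 37 °C for 1 h. PCR amplification and Illumina NextSeq500 sequencing came last. Binding signal is each hexamer's read frequency for a factor divided by its frequency for the tag-only sample.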

[2] = biological target: T2, ERG (Homo sapiens, UniProt P11308 1-479)
T2 sequence: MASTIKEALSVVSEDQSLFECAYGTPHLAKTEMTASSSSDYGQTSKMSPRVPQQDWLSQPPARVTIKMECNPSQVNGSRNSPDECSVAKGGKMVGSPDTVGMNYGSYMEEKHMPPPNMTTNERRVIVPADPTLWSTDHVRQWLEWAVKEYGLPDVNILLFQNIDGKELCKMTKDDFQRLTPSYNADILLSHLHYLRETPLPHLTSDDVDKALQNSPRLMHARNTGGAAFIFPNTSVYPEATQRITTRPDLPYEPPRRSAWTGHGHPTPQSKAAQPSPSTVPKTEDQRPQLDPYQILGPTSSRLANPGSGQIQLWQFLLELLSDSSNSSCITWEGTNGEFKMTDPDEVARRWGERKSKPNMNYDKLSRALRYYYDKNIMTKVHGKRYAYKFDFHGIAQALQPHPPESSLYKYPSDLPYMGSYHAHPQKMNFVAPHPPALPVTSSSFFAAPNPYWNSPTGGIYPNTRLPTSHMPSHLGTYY
Summary of the method: as §1

[3] = biological target: T3, EHF (Homo sapiens, UniProt Q9NZC4 1-300)
T3 sequence: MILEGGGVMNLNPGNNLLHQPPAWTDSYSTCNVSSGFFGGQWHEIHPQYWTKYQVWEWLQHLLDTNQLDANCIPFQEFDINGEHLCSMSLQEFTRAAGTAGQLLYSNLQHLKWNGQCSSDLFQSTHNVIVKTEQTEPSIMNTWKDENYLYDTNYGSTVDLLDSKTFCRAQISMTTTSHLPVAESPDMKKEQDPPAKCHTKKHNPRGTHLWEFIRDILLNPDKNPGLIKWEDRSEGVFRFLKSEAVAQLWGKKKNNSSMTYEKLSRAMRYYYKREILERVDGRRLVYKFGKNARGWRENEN
Summary of the method: as §1

[4] = biological target: SPIB (Homo sapiens, UniProt Q01892 1-262)
SPIB, sequence (Q01892 whole entry): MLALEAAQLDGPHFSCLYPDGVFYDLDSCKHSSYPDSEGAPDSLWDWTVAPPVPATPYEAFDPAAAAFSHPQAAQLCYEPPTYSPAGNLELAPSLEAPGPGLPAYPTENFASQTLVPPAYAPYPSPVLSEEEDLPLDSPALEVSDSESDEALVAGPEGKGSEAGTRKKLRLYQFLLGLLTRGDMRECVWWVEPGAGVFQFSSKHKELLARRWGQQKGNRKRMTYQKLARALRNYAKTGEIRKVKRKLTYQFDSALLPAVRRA
Summary of the method: as §1

[5] = biological target: T4, ELK3 (Homo sapiens, UniProt P41970 1-407)
T4 sequence: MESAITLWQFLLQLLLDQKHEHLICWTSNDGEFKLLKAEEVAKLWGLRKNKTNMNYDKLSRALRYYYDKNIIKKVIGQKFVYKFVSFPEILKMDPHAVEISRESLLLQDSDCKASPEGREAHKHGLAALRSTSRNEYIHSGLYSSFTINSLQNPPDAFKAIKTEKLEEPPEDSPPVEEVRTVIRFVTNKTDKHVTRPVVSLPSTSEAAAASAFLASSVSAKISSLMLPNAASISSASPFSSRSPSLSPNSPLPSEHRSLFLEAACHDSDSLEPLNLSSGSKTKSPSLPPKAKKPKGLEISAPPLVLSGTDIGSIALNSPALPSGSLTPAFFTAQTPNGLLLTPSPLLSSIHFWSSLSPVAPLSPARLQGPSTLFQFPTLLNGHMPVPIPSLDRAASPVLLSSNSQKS
Summary of the method: as §1

[6] = biological target: ETV5 (Homo sapiens, UniProt P41161 1-510)
ETV5, sequence (P41161 whole entry): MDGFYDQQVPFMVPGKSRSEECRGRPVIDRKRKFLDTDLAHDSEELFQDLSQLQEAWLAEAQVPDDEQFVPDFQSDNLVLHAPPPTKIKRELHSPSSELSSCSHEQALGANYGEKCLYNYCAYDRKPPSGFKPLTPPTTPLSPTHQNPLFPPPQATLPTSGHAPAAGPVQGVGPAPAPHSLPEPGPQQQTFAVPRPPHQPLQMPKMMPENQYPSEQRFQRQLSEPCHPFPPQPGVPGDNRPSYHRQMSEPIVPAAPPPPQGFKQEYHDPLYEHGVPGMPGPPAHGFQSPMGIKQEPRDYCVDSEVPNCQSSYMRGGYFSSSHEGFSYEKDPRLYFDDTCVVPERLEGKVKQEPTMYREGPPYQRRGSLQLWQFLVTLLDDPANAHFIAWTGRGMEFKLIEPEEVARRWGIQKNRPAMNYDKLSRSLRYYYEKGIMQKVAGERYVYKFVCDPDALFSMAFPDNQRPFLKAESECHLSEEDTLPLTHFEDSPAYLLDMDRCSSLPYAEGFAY
Summary of the method: as §1

[7] = biological target: T5, SPIC (Homo sapiens, UniProt Q8N5J4 1-248)
T5 sequence: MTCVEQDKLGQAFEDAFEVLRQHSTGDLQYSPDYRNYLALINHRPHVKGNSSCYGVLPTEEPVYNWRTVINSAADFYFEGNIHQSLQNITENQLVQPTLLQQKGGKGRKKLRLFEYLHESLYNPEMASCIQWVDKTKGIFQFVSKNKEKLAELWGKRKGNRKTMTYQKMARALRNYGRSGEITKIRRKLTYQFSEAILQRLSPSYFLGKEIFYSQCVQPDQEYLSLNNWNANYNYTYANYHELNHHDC
Summary of the method: as §1

[8] = biological target: ELF4 (Homo sapiens, UniProt Q99607 1-663)
ELF4, sequence (Q99607 whole entry): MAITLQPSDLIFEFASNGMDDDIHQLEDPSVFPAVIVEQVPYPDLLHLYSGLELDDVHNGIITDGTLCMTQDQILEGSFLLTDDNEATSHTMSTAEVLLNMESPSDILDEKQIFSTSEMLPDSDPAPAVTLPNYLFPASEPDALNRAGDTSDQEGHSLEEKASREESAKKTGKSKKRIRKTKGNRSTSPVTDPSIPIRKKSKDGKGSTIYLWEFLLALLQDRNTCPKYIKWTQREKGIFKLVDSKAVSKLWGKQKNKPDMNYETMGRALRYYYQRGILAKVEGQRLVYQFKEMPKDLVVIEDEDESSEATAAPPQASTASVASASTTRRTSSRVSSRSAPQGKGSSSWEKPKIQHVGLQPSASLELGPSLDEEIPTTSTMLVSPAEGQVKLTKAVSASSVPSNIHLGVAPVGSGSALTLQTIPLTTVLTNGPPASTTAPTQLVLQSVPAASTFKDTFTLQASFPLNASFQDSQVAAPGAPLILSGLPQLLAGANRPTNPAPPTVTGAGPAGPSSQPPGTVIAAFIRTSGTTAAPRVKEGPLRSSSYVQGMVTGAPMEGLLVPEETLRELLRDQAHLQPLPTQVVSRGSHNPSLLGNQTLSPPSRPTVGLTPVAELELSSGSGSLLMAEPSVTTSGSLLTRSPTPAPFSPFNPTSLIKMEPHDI
Summary of the method: as §1

[9] = biological target: T6, ELK4 (Homo sapiens, UniProt P28324-2 1-405)
T6 sequence: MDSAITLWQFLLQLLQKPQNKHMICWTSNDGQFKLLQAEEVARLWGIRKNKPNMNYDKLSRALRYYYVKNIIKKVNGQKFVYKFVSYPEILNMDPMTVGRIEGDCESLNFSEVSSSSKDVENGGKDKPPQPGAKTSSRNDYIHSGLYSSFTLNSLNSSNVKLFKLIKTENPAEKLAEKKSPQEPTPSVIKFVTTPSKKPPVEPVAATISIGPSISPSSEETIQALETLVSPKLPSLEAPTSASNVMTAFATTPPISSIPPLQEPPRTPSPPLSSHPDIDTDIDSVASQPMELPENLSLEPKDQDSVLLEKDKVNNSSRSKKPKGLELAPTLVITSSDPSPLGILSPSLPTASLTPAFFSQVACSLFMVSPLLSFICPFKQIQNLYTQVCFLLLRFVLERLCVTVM
Summary of the method: as §1

[10] = biological target: ETV1 (Homo sapiens, UniProt P50549 1-477)
ETV1, sequence (P50549 whole entry): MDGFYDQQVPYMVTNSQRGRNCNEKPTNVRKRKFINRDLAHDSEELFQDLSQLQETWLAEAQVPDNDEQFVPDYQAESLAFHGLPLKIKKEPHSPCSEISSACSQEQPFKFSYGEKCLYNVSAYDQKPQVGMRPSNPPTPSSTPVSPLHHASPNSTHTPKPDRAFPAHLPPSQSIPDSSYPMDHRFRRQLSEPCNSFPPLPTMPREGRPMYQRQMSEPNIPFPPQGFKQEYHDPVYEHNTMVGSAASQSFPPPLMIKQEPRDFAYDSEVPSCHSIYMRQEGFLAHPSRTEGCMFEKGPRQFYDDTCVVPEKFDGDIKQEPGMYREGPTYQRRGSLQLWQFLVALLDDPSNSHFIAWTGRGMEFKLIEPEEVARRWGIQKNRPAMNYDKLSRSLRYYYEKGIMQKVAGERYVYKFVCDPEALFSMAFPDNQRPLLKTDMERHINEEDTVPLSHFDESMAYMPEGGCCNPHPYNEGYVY
Summary of the method: as §1

[11] = biological target: T7, ERF (Homo sapiens, UniProt P50548 1-548)
T7 sequence: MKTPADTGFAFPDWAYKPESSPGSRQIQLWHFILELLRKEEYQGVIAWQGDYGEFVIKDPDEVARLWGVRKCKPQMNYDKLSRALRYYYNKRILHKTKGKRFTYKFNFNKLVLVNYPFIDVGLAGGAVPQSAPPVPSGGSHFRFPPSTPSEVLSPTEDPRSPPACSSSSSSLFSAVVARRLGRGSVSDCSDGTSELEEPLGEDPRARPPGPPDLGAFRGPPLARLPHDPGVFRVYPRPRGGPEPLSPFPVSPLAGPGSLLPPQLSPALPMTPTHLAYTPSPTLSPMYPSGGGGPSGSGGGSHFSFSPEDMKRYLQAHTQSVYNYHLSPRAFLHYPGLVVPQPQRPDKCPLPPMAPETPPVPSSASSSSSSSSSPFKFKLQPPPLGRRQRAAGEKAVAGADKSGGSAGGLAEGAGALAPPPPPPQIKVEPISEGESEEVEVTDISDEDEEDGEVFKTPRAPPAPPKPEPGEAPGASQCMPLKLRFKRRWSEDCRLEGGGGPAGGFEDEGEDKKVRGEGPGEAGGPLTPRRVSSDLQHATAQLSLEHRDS
Summary of the method: as §1

[12] = biological target: T8, ETV3L (Homo sapiens, UniProt Q6ZN32 1-361)
T8 sequence: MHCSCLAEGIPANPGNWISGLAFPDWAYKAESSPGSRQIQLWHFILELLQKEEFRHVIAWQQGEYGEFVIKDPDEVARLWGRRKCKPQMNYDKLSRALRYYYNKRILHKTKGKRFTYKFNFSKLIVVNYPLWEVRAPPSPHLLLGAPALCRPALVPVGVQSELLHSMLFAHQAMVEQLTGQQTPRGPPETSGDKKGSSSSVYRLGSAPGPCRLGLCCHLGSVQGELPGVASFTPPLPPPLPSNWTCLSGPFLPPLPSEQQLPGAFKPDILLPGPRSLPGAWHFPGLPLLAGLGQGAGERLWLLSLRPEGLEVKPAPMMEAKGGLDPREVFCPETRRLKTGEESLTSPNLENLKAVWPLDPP
Summary of the method: as §1

[13] = biological target: T9, SPDEF (Homo sapiens, UniProt O95238 1-335)
T9 sequence: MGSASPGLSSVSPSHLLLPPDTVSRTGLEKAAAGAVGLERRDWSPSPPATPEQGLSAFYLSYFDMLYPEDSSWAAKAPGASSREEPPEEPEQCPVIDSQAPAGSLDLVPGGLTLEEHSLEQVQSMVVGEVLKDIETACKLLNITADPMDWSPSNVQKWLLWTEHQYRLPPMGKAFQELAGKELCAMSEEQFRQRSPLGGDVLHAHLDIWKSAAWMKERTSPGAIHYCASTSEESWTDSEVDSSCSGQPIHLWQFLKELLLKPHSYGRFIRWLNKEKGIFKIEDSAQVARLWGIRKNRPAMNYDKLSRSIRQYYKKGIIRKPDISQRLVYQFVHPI
Summary of the method: as §1

[14] = biological target: T10, ETV7 (Homo sapiens, UniProt Q9Y603 1-341)
T10 sequence: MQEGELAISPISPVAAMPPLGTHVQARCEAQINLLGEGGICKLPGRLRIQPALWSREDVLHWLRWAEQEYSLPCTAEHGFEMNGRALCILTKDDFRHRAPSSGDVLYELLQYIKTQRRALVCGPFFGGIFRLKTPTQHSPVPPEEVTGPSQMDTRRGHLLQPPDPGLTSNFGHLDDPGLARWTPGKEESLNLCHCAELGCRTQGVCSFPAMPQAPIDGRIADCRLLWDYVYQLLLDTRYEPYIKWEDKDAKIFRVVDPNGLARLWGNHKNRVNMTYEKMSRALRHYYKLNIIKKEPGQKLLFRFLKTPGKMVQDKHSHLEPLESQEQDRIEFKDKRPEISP
Summary of the method: as §1

[15] = biological target: T11, ETV3 (Homo sapiens, UniProt P41162-2 1-143)
T11 sequence: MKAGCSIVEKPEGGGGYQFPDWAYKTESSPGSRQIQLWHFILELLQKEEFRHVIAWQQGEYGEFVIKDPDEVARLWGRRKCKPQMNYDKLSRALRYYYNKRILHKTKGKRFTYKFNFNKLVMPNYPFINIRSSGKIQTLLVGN
Summary of the method: as §1

[16] = biological target: ETV6 (Homo sapiens, UniProt P41212 1-452)
ETV6, sequence (P41212 whole entry): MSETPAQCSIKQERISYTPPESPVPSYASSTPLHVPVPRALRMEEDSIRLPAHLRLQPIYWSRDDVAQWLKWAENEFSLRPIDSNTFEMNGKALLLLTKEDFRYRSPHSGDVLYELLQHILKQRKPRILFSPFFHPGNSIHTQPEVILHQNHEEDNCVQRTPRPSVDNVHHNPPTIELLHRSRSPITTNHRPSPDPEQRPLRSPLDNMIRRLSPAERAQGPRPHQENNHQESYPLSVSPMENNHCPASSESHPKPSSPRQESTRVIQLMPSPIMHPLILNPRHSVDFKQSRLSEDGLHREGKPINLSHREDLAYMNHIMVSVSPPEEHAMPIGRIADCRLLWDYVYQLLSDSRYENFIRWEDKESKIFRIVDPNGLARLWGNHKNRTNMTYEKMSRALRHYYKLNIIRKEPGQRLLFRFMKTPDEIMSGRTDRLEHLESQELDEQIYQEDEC
Summary of the method: as §1

Sequence | binding signal [1] | binding signal [2] | binding signal [3] | binding signal [4] | binding signal [5] | binding signal [6] | binding signal [7] | binding signal [8] | binding signal [9] | binding signal [10] | binding signal [11] | binding signal [12] | binding signal [13] | binding signal [14] | binding signal [15] | binding signal [16]
CAATGT | 1.06 fold enrichment (6-mer frequency, TF over GST control) | 1.02 fold enrichment (6-mer frequency, TF over GST control) | 1.05 fold enrichment (6-mer frequency, TF over GST control) | 1.04 fold enrichment (6-mer frequency, TF over GST control) | 1.01 fold enrichment (6-mer frequency, TF over GST control) | 1.02 fold enrichment (6-mer frequency, TF over GST control) | 1.13 fold enrichment (6-mer frequency, TF over GST control) | 1.06 fold enrichment (6-mer frequency, TF over GST control) | 1.1 fold enrichment (6-mer frequency, TF over GST control) | 1.07 fold enrichment (6-mer frequency, TF over GST control) | 1.05 fold enrichment (6-mer frequency, TF over GST control) | 1.03 fold enrichment (6-mer frequency, TF over GST control) | 1.07 fold enrichment (6-mer frequency, TF over GST control) | 1.09 fold enrichment (6-mer frequency, TF over GST control) | 1.03 fold enrichment (6-mer frequency, TF over GST control) | 1.05 fold enrichment (6-mer frequency, TF over GST control)
GCGAAA | – | – | – | – | – | 1.01 fold enrichment (6-mer frequency, TF over GST control) | – | – | – | – | – | – | – | 1.04 fold enrichment (6-mer frequency, TF over GST control) | – | –
